# Experimental data taken from PubChem BioAssay.
# Activity calls are given as the source filed them. Unless noted, how the calls were made is not given here.
# Legend:
# [1] = resazurin metabolic signal in HepG2 cells – cell-based, resazurin fluorescence, 24 h, PK04 Diversity Set, profiling panel (AID 1172); details: HepG2 viability, higher = more signal
# [2] = budding yeast growth changes without added modifier – OD600, strain BY4716, 24 h, basal condition, primary screen (AID 1173); details: S. cerevisiae BY4716 growth, OD600, 24 h; higher = more signal, called active from +8 up or from −8 down
# [3] = viability profiling in MM1S myeloma cells – cell-based, resazurin fluorescence, basal, 24 h, PK04 Diversity Set, profiling panel (AID 1174); details: higher = more signal, called active from +8 up or from −8 down;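 further: MM1S multiple myeloma cell line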
# [4] = biological target: Dihydroorotate dehydrogenase (quinone), mitochondrial (Plasmodium falciparum (isolate 3D7)) (UniProt Q08210); experiment: inhibition of P. falciparum DHODH – biochemical, C-terminal His tag, absorbance 600 nm, primary screen (AID 1175); details: PfDHODH enzyme, DCIP absorbance 600 nm; higher = more signal, called active from +8 up or from −8 down;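 further: recombinant parasite enzyme with a five histidine tag at its C terminus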
# [5] = inhibition of PAO1 biofilm formation – strain PAO1, LB-PBS medium, absorbance 600 nm, primary screen (AID 1176); details: P. aeruginosa PAO1 growth/biofilm, A600, 12 h; higher = more signal
# [6] = growth modulation of vineyard yeast isolate – strain RM11-1a, OD600, basal, 24 h, primary screen (AID 1177);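 further: cultures grown under basal conditions with no added stressor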; details: S. cerevisiae RM11-1a growth, OD600, 24 h; higher = more signal, called active from +8 up or from −8 down
# [7] = growth of efflux-deficient E. coli DRC39 – strain DRC39, OD650, 24 h, E. coli filamentation inducers, primary screen (AID 1178);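 further: growth measured as culture turbidity by optical density at 650 nm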; details: E. coli DRC39 acrAB, higher = more signal, called active from +8 up or from −8 down
# [8] = growth of efflux-deficient E. coli DRC39 – strain DRC39, OD650, 48 h, E. coli filamentation inducers, primary screen (AID 1179);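 further: screen aims at cell division blockers that make cells filament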; details: E. coli DRC39 delta-acrAB growth, higher = more signal, called active from +8 up or from −8 down
# [9] = viability profiling in RPMI8226 myeloma cells – cell-based, resazurin fluorescence, basal, 24 h, PK04 Diversity Set, profiling panel (AID 1180); details: higher = more signal;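 further: RPMI8826 multiple myeloma cell line at 5000 cells per well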
# [10] = biological target: E3 ubiquitin-protein ligase XIAP (Homo sapiens) (UniProt P98170); experiment: small molecules binding XIAP protein – biophysical, small-molecule microarray, fluorescence 635 nm, primary screen (AID 1181); details: higher = more signal;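 further: score merges 667 nm emission and signal to noise over triplicate slides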
# [11] = system: XIP peptide (Xip251-270) binding; experiment: XIP fragment 251-270 binding compounds – biochemical, small-molecule microarray, fluorescence 635/667 nm, 0.1 µg/mL protein, primary screen (AID 1182); details: fluorescent protein binding, 635 nm, higher = more signal, called active from +8 up or from −8 down
# [12] = system: XIP peptide (Xip251-270); experiment: compounds binding XIP fragment 251-270 – biochemical, small-molecule microarray, fluorescence 635/667 nm, 0.5 µg/mL protein, primary screen (AID 1183); details: fluorescence 635 nm, higher = more signal
# [13] = blood-stage malaria parasite viability loss – strain 3D7, DAPI fluorescence, 100 nL, primary screen (AID 1184);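 further: parasites grown inside human red blood cells in medium with human serum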; details: P. falciparum 3D7 growth, 3 d, higher = more signal
# [14] = biological target: Homeobox protein Hox-A13 (Mus musculus) (UniProt Q62424); experiment: disruptors of Hoxa13 oligonucleotide interaction – biochemical, fluorescence polarization, labeled oligonucleotide, primary screen (AID 1185); details: Hoxa13:DNA binding, 15 min, higher = more signal, called active from +8 up or from −8 down
# [15] = blockers of DNA damage checkpoint Chk1 activation – imaging, HeLa, hydroxyurea, phospho-Chk1 antibody, percent positive cells, primary screen (AID 1186); details: hydroxyurea-induced phospho-Chk1 immunofluorescence imaging, higher = more signal
# [16] = blockers of DNA damage checkpoint Chk1 activation – imaging, HeLa, hydroxyurea, phospho-Chk1 nuclear intensity, primary screen (AID 1187); details: hydroxyurea-induced phospho-Chk1 immunofluorescence imaging, higher = more signal
# E3 ubiquitin-protein ligase XIAP (Homo sapiens), sequence (P98170 whole entry, looked up, the tested form may be a part): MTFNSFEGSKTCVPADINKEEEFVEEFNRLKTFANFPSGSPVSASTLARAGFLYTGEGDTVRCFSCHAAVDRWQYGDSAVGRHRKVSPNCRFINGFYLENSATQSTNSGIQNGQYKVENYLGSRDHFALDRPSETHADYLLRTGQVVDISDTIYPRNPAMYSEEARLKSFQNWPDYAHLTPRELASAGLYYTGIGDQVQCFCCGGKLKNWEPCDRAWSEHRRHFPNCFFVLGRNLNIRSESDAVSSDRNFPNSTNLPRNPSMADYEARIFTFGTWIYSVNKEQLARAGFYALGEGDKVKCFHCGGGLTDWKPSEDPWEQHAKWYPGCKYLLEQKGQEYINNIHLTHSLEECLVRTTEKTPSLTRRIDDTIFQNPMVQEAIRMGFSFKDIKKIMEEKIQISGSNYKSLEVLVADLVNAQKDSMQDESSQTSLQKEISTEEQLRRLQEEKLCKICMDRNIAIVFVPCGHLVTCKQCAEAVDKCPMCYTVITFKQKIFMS
# Dihydroorotate dehydrogenase (quinone), mitochondrial (Plasmodium falciparum (isolate 3D7)), sequence (Q08210 whole entry, looked up): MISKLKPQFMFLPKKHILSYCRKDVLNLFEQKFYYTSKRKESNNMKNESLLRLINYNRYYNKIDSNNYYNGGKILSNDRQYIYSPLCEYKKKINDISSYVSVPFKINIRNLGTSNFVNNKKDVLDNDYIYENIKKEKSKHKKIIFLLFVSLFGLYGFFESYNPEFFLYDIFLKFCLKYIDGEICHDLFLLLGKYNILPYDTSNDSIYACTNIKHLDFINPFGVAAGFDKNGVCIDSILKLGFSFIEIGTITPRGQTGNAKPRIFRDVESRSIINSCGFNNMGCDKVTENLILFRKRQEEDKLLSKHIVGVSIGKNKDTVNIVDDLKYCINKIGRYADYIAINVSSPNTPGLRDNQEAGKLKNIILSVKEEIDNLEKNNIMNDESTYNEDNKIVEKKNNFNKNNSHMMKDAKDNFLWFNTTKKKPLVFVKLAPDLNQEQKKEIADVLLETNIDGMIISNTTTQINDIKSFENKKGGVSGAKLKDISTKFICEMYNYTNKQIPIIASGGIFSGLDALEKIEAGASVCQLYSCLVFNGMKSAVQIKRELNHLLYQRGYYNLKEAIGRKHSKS
# Homeobox protein Hox-A13 (Mus musculus), sequence (Q62424 whole entry, looked up): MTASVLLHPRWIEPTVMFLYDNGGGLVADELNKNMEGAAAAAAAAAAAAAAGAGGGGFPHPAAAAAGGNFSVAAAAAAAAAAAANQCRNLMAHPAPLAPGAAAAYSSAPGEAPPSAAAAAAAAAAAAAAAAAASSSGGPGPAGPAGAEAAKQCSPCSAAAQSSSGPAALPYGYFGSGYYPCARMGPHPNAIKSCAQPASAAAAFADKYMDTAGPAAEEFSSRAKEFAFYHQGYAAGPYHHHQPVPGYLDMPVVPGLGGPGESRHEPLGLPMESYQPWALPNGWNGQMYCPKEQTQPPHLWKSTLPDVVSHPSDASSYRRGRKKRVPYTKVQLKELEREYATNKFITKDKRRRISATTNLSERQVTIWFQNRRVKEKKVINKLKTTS
SMILES,z-score [1],z-score [2],z-score [3],composite z-score [4],z-score [5],z-score [6],z-score [7],z-score [8],z-score [9],composite z-score [10],composite z-score [11],composite z-score [12],z-score [13],z-score [14],z-score [15],z-score [16]
C=CCNC(=O)[C@H]1[C@@H]2C(=O)O[C@@H](c3ccccc3)[C@@H](c3ccccc3)N2[C@@H](c2ccccc2OCCO)[C@]12C(=O)Nc1ccc(C#CCC(C(=O)OC)C(=O)OC)cc12,0.57,2.25 (inactive),-7.81 (inactive),-0.95 (inactive),2.07 (inactive),3.57 (inactive),0.284 (inactive),-0.303 (inactive),-7.24,-0.159,0.924 (inactive),0.737,-2.25,-2.6 (inactive),-0.0106 (inactive),0.259 (inactive)
COc1ccc([Si](C)(C)[C@@H]2[C@@H](CCO)O[C@]3(C(=O)N(Cc4ccc(N(C=O)c5ccccc5)cc4)c4ccccc43)[C@H]2C)cc1,-1.59,1.76 (inactive),-2.44 (inactive),-0.493 (inactive),1.46 (inactive),4.89 (inactive),0.544 (inactive),-0.339 (inactive),-2.25,-0.184,-0.0075 (inactive),-0.0404,-2.7,-1.54 (inactive),-1.27 (inactive),-1.31 (inactive)
CC1(C)C2C=C(C(O)C3C=CC4C(=O)NC(=O)C4N3Nc3ccc(Cl)cc3Cl)C[C@@H]1C2 (some centres undefined),-2.13,-7.58 (inactive),-1.9 (inactive),0.356 (inactive),1.55 (inactive),0.84 (inactive),-0.274 (inactive),-1.08 (inactive),-1.79,-0.0769,1.15 (inactive),0.231,0.665,-4.45 (inactive),0.955 (inactive),0.327 (inactive)
CC(C)C[C@@H]1NC(=O)[C@H](C(C)C)NC(=O)[C@@]23C(=O)N[C@@H](Cc4ccccc4)C2[C@H](C)[C@@]2(C)O[C@H]2C3/C=C/CC/C=C/CNC1=O (some centres undefined),0.233,-0.399 (inactive),-0.0691 (inactive),-0.313 (inactive),0.956 (inactive),0.388 (inactive),1.04 (inactive),0.408 (inactive),0.628,-0.243,0.758 (inactive),0.607,-1.4,-6.99 (inactive),0.0132 (inactive),0.432 (inactive)
O=C(OCc1ccccc1)C1=CCC2c3[nH]c4ccccc4c3C(=O)C1N2S(=O)(=O)c1ccccc1[N+](=O)[O-] (centres undefined),-0.106,1.57 (inactive),-1.2 (inactive),-0.386 (inactive),0.381 (inactive),0.714 (inactive),-1.04 (inactive),-1.43 (inactive),-0.878,-0.113,-0.0884 (inactive),-0.0191,-1.07,-1.47 (inactive),-0.824 (inactive),-1.44 (inactive)
COc1ccc(CCNC(=O)[C@@H]2c3ccccc3C(=O)N(Cc3ccccc3Cl)[C@H]2c2ccc(CO)cc2)cc1,0.891,-0.541 (inactive),0.258 (inactive),0.0856 (inactive),0.416 (inactive),0.394 (inactive),-0.258 (inactive),-0.457 (inactive),0.883,-0.102,0.187 (inactive),0.431,0.263,-3.28 (inactive),0.139 (inactive),0.595 (inactive)
C[C@H]1NC(=O)[C@@]23C(=O)N[C@@H](Cc4ccccc4)C2[C@H](C)[C@@]2(C)O[C@H]2C3/C=C/C/C=C\CNC(=O)[C@@H]2CCCN2C1=O (some centres undefined),0.23,-0.704 (inactive),0.607 (inactive),-1.43 (inactive),-0.0126 (inactive),-0.0532 (inactive),0.901 (inactive),0.534 (inactive),1.14,0.0049,0.091 (inactive),0.667,0.91,-3.78 (inactive),0.237 (inactive),0.087 (inactive)
C=CCNC(=O)[C@@H]1[C@H]2C(=O)O[C@H](c3ccccc3)[C@H](c3ccccc3)N2[C@H](c2ccccc2OCCO)[C@@]12C(=O)N(C(=O)OCCOC)c1ccccc12,-1.59,1.86 (inactive),-1.12 (inactive),0.693 (inactive),2.26 (inactive),3.27 (inactive),0.0191 (inactive),-0.476 (inactive),-1.65,-0.0559,3.44 (inactive),0.737,-1.16,-4.27 (inactive),0.115 (inactive),0.494 (inactive)
C=C[C@H](C)[C@@H](OC(=O)Nc1ccc(OC)cc1)c1ccc(O)c2ccccc12,-1.31,-18.2 (active),-4.56 (inactive),-2.51 (inactive),0.802 (inactive),-21.8 (active),1.42 (inactive),0.525 (inactive),-2.9,-0.196,0.863 (inactive),0.251,0.0221,-4.35 (inactive),-0.025 (inactive),0.099 (inactive)
